Data on 13 molecules can be found in PubChem BioAssay (NCI).

This is part of a sample that, as a whole, favours compounds with a hit. Of some 83,000 tested, about 20% had one in any assay.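 Assay: single dose, 48 h. Readout: percent growth (0 = no net growth; negative = cell death). Active: <10.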 Values without a mark were called inactive. The source made the active and inactive calls.

Holding throughout (test): NCI-60 one-dose screen, 48 h (100 = growth as untreated, 0 = no growth, -100 = all killed)
Holding throughout (settings): 10 µM unless noted

Assay [1] relates to EKVX NSCLC.
The test system of assay [2] is SN12C renal.
Assay [3] deals with UO-31 renal.
Assay [4] has as its system TK-10 renal.
The test system of assay [5] is ACHN renal.
Assay [6] has as its system CAKI-1 renal.
The subject of assay [7] is A498 renal.
Assay [8] concerns CCRF-CEM leukemia.
Assay [9] relates to MOLT-4 leukemia.
Assay [10] has as its system SR leukemia.

Consider `CCC1=C[C@]2(C3CC(=O)N(c4ccccc4)C3=O)CC(C(C)(C)C)C[C@@H]2[C@@H]2C(=O)N(c3ccccc3)C(=O)[C@H]12` (stereo not given in full), for which the growth is 74.3% in assay [1]; 89.2% in assay [2]; 73.1% in assay [3]; 99.7% in [4]; 90.5% in assay [5]; 71.4% in assay [6]. Moreover, the growth is 88% in assay [7], 86.2% in assay [8], 80.4% in [9] and 80.4% in [10].
Take `COc1cc(C2C(C#N)=C(N)OC3=C2C(=O)c2ccccc2C3=O)cc(OC)c1OC` (stereo not given): the growth in assay [1] was 52.4%; in assay [2], 39.2%; in assay [3] it was 41.2%; in assay [4], 63.9%; in assay [5], 37.3%; in assay [6], 40.9%. Further, the growth in assay [7] is -0.0439% (active); in [8] it was 55.6%; in assay [9], 87.1%; in assay [10] it was 31.6%.
With `COc1cc(C2C3=C(COC3=O)N(CCO)c3cc4c(cc32)CCC4)cc(OC)c1O` (stereo not given), the growth in [1] was 34.3%; in [2], 33.5%; in assay [3], 49.7%; in assay [4] it was 45%; in assay [5], 42.8%; in assay [6] it was 21.1%. In addition, the growth in assay [7] is 17.2%; in [8] it was 17.2%; in assay [9] it was 20.6%; in assay [10], 33.1%.
As for `NCCOc1ncccc1/C=C1\c2ccccc2-c2ccc([N+](=O)[O-])cc21`, the growth was -19% (active) in [1]; -62% (active) in assay [2]; -99.2% (active) in assay [3]; -74.9% (active) in [4]; -89.4% (active) in [5]; -39.3% (active) in assay [6]. In addition, the growth in [7] is -89% (active); in assay [8], 8.64% (active); in [9], -3.92% (active); in [10] it was 1.14% (active).
On to `Brc1ccc(Oc2ccc(Nc3ncnc4onc(-c5ccccc5)c34)cc2)cc1`, for which the growth in assay [1] was 105%; in assay [2], 94.8%; in assay [3], 73%; in [4], 110%; in assay [5], 105%; in assay [6], 91.8%. Moreover, the growth in assay [7] is 82.4%; in assay [8] it was 97.3%; in assay [9], 94%; in assay [10] it was 94.2%.
With `CC/C=C\C[C@H](O)C/C=C1/C(=O)C=C[C@@H]1C/C=C\CCCC(=O)OCCS(=O)(=O)c1ccccc1`, the growth is 104% in [1]; 37.3% in assay [2]; 70.4% in assay [3]; 104% in assay [4]; 86.3% in assay [5]; 65.4% in [6]. Moreover, the growth in [7] is 115%; in assay [8], 5.02% (active); in [9] it was 8.02% (active); in [10] it was 8.55% (active).
On to `CN(O)c1nc(N(C)O)nc(N2CCOCC2)n1`, for which the growth in [1] was 5.22% (active); in [2], 53.7%; in assay [3], 12.7%; in assay [4], 16.3%; in assay [5], 17.5%; in assay [6], -11.2% (active). Further, the growth in assay [7] was 89.6%; in assay [8] it was 5.09% (active); in assay [9] it was 22.1%; in [10] it was 55.6%.
With `O=C(Cn1cc(COc2ncnc3c2cnn3-c2ccccc2)nn1)Nc1cccc2ccccc12`, the growth in assay [1] was 85.5%; in assay [2] it was 96.8%; in assay [3], 99.8%; in assay [4] it was 108%; in assay [5] it was 91%; in assay [6] it was 90.6%. Moreover, the growth in [7] is 88.8%; in assay [8], 96.6%; in assay [9] it was 94.8%; in assay [10], 101%.
On to `CNCCNc1nc2ccccc2c2c(=O)c3cc(F)ccc3sc12`, for which the growth in assay [1] was 71.9%; in [2] it was 67.2%; in assay [3], 41.3%; in [4], 60.2%; in assay [5] it was 37.3%; in assay [6], 44%. Besides, the growth in assay [7] was 38.9%; in assay [8], 15.5%; in assay [9] it was -18.9% (active); in [10] it was 13.6%.
As to `Clc1ccc(Oc2ccc(Nc3ncnc4onc(-c5ccccc5)c34)cc2)c(Cl)c1`, the growth is 103% in [1]; 94% in assay [2]; 67% in [3]; 105% in [4]; 105% in assay [5]; 90.6% in assay [6]. Moreover, the growth in [7] is 103%; in [8], 98.1%; in assay [9], 89.8%; in assay [10], 80.6%.
As to `Cc1ccc2[nH]c(=O)cc(-n3nncc3Cn3c4ccccc4c4ccccc43)c2c1`, the growth in [1] was 98.2%; in assay [2] it was 101%; in [3] it was 73.7%; in assay [4], 118%; in [5], 90%; in [6], 85%. The growth is 80% in assay [7], 99.5% in [8], 101% in assay [9] and 103% in [10].
As for `C[C@@H](C(=O)NCCCC#Cc1cnc(Nc2ccc(C#N)cc2)nc1NC1CC1)N(C)C(=O)/C=C/CN(C)C`, the growth in [1] is 33.5%; in assay [2], 35.9%; in [3] it was 28.6%; in assay [4], 63%; in [5], 14.3%; in assay [6], 60.1%. Also, the growth in assay [7] was -5.21% (active); in assay [8], 13.8%; in assay [9] it was 7.9% (active); in assay [10] it was 9.79% (active).
Consider `COc1cc2nc(-c3cccc4cccnc34)nc(NC3CCN(Cc4ccccc4)CC3)c2cc1OC`, for which the growth in assay [1] was -66.2% (active); in [2], -82.4% (active); in [3], -83% (active); in assay [4], -88.7% (active); in [5], -94.5% (active); in [6] it was -88.3% (active). The growth in [7] is -72.2% (active); in assay [8] it was -30.1% (active); in assay [9], -32.4% (active); in [10], -7.18% (active).
